Test results: the supplement of paper PMC6555819

Tests used:
Assay in all cases: PBM binding z-score (relative to random genomic background probes); higher = stronger binding; sequences stand for … in GC…GCGATTGACAGCGTAGAATGAAGG
[1] = test system: PPARg:RXRa DBDmut IVT, anti-RXR (DBD mutation: RXRa K156A/R161A, NR concentration 270 nM, RXRa partner concentration 90 nM)
Procedure, shortened: (§1)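 On custom Agilent 4×180K arrays, double-stranded probes with 34-nt variable regions carried direct-repeat seeds, single-nucleotide variants, half-site ablations or random human genomic background. Ligand-free nuclear receptor dimers were applied for 1 h, and binding was read with antibodies against each partner (one per run). Binding z-scores come from regression-normalized fluorescence, with the random background probes as reference.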

[2] = test system: PPARg:RXRa IVT, anti-PPARg (NR concentration 270 nM, RXRa partner concentration 90 nM)
Procedure, shortened: as §1

[3] = test system: PPARg DBDmut:RXRa IVT, anti-PPARg (DBD mutation: PPARg1 K132A/R137A, NR concentration 270 nM, RXRa partner concentration 90 nM)
Procedure, shortened: as §1

[4] = test system: PPARg DBDmut IVT, anti-PPARg (DBD mutation: PPARg1 K132A/R137A, NR concentration 270 nM)
Procedure, shortened: as §1

[5] = test system: PPARg homodimer (NR concentration 180 nM)
Procedure, shortened: as §1

[6] = test system: PXR:RXRa (NR concentration 270 nM, RXRa partner concentration 90 nM)
Procedure, shortened: as §1

[7] = test system: PXR homodimer (NR concentration 270 nM)
Procedure, shortened: as §1

[8] = test system: RARa:RXR (NR concentration 270 nM, RXRa partner concentration 90 nM)
Procedure, shortened: as §1

[9] = test system: RARa homodimer (NR concentration 270 nM)
Procedure, shortened: as §1

[10] = test system: RARb:RXRa (NR concentration 270 nM, RXRa partner concentration 90 nM)
Procedure, shortened: as §1

Sequence | PBM binding z-score [1] | PBM binding z-score [2] | PBM binding z-score [3] | PBM binding z-score [4] | PBM binding z-score [5] | PBM binding z-score [6] | PBM binding z-score [7] | PBM binding z-score [8] | PBM binding z-score [9] | PBM binding z-score [10]
TGTCAAGGTTCAAAGGTAACGTAAGTATCCACAC | -0.0297 | 3.17 | 0.246 | 0.633 | 3.16 | 4.14 | 0.595 | 5.82 | 0.446 | 3.32
GCTCGTAGATCAAGGTTAAGAAAGACTAAGCTAA | -0.49 | -0.249 | -1.42 | -0.839 | -1.01 | 0.125 | -0.272 | 0.412 | -0.428 | 0.601
TCTTGTAGATCAATAAAGGTTAAGAAAGTGCGCT | 2.1 | 1.29 | 0.661 | 1.24 | 1.33 | 3.04 | 0.584 | 2.3 | 1.6 | 1.53
TAGCCTAGGTCATGCGGACCAGTATAGTGTCGGC | 1.69 | 2.81 | -0.0719 | -0.526 | 0.843 | 1.31 | -0.745 | 2.2 | -0.507 | 3.65
TGAATGAGGTTATAAGATCCGGGAACGTTGCAAA | 1.11 | 1.48 | 1.46 | 0.366 | 0.364 | 0.692 | -0.0533 | 1.28 | -0.21 | 1.14
TCAAATAGGTAAACAGGTGAAAGTCCGTAAGTTA | 4.13 | 3.99 | 0.833 | 0.995 | 1.07 | 0.682 | 0.0929 | 1.16 | 1.7 | 0.892
CGGAGTAGGTTATGGGGCATTCAGGCAACGGTGA | 4.84 | 5.14 | 0.983 | -0.0364 | 1.28 | 0.209 | 0.125 | 0.151 | 0.386 | 0.965
AGTCAAAGTTCAGGACGAGGTAACGTATAGCACG | -0.0709 | 2.03 | 0.949 | 0.866 | 2.09 | 3.08 | 1.29 | 2.97 | 0.98 | 4.34
ATCGAACGGTCGTGAGGTGAGTATACAGAAAGGC | -0.977 | 0.391 | 0.438 | 0.339 | 0.0797 | 0.0108 | -0.33 | 0.461 | 0.0209 | 1.08
CCTAGTTGGTCAGGAGGTCACCCACCGGATATGA | 0.575 | 3.28 | -0.921 | -0.185 | 3.43 | 4.07 | 1.23 | 4.11 | 1.53 | 3.61
AGAATGAGGTTATACGTAAATCAGGGAAGAAAGT | 3.33 | 2.28 | 0.904 | 1.57 | 0.789 | 1.18 | 0.834 | 1.77 | 0.337 | 1.59
AATACAGGGTCACTAGGCCAGAGCAGGTACGAAT | 4.31 | 5.63 | 2.36 | 1.22 | 2.4 | 3.16 | -0.000752 | 4.15 | 0.899 | 4.16
CGAACTAGGTCAAGGACTGTGAATCTCCGCACGC | 8.18 | 8.06 | 0.764 | 0.958 | 1.34 | 0.92 | -0.392 | 1.78 | 0.232 | 4.01
TCATATAGGTAAAGGTGAAAGTAGAACGATATGA | 4.02 | 4.56 | 2.33 | 2.14 | 1.55 | 1.08 | -0.104 | 1.42 | 0.341 | 2.02
TCTGCTAGGTCAACGATGGTCCGCTAATCTGCTA | 4.07 | 4 | -0.429 | 0.0666 | 0.694 | 0.998 | -0.847 | 1.91 | -0.449 | 3.91
TCTACTAGTTGATTAGGGCAACCGAAACAGCGGA | 1.59 | 1.11 | -0.0224 | -0.068 | -0.343 | 0.00114 | -0.203 | 0.226 | -0.458 | 0.694
TCTAGTTGGTTAAAGGTCACACACTCGAAATGCG | 3.15 | 5.25 | 1.74 | 2.83 | 4.61 | 5.24 | 1.86 | 6.06 | 4.25 | 4.77
TCTAGTAGGTTAGTCGGGGCATTCAGCCAACATA | 4.91 | 4.13 | 0.243 | 0.851 | 1.41 | 0.733 | 0.807 | 0.939 | 0.282 | 0.996
ATATTTAGGTTATCGGGTCATTCAGTTTGCGCAT | 6.89 | 6.64 | 4.67 | 4.42 | 4.15 | 3.9 | 8.95 | 4.06 | 4.33 | 2.93
TAGCCTAGGTCAGATCGGGCCAGTATACGCTATA | 0.415 | 1.78 | 0.225 | -0.375 | 0.0641 | 1.01 | -0.518 | 1.42 | -0.937 | 3.02
CTCGAAAGGTCGTGCTCAGGGGAGTATACCAAAC | 0.876 | 1.67 | 0.228 | 0.455 | 1.54 | 2.79 | 0.224 | 3.43 | -0.0621 | 3.88
ACTCGGAGGAAAAAGGTCAGAGCTACGCCAGTGA | -0.318 | 1.1 | 0.319 | -0.672 | 1.74 | 2.65 | 0.00836 | 3.29 | 1.23 | 3.88
ACTATTAGTTTAGACGAGGGCAACCGATAGGTTG | 0.00795 | 0.402 | 0.0772 | 1.14 | 0.811 | 1.29 | 0.902 | 1.26 | 1.02 | 1.25
TCATATAGGTAATACAGTTGAAAGTCGGCATCTA | 4.07 | 2.33 | 1.55 | 1.26 | 1.26 | 1.11 | 0.75 | 1.51 | 2.05 | 0.685
TCGAGTAGGTTAGTCGGGGTATTCAGCCAACATA | 2.12 | 1.56 | -0.225 | -0.287 | -0.0532 | -0.197 | -0.205 | 0.128 | -0.0281 | 0.0838
